Compound activity (PubChem)
EP2 antag – human EP2 receptor antagonists, primary screen, TR-FRET cAMP, C6 glioma cells. Prostaglandin E2 receptor EP2 subtype (Homo sapiens), P43116. C6 glioma cells expressing human EP2; cells stimulated with saturating PGE2. inhibition, % at 25 µM. 260,000 compounds, 0.52% hits;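 active = percent inhibition above 40 after rounding to a whole number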;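 also: rat C6 glioma host cells with rolipram phosphodiesterase inhibitor present; the protocol text gives 20 µM as final concentration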
Target sequence (P43116 whole entry, looked up): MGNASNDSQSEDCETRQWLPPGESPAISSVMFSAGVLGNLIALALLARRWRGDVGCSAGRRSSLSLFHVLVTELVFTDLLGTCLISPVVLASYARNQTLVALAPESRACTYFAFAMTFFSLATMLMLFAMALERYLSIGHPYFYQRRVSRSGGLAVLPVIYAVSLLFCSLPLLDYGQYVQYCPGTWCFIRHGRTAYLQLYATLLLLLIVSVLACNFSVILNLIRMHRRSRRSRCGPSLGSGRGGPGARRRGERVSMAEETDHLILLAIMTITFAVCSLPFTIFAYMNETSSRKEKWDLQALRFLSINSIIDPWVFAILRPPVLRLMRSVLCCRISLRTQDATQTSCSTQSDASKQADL
Pf gamet viab – late stage P. falciparum gametocyte viability inhibitors, primary screen, ATP luminescence, HTS. P. falciparum stage V gametocytes, 24 h. inhibition, % at 10.9 µM. 150,000 compounds, 0.065% hits;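 active = inhibition above the mean plus 3 SD of compounds within the control limits, set per campaign, cut at about 38% in these data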;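 also: 0% = DMSO wells and 100% = medium only without gametocytes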
HSV replic up – enhancers of HSV replication in host cells, fold increase, host cell viability | HSV replication augmentation in cells | maximum fold increase | 220,000 compounds, 0.005% hits | AID 1956, 2009; in the data active = maximum fold increase above about 1.5; tested in PC3 cells
Furin inhibitor – human furin inhibitors, primary screen, biochemical, fluorescence intensity. P09958. purified furin, fluorogenic substrate cleavage. inhibition, % at 20 µM or 30 µM. 220,000 compounds, 0.061% hits; in the data active = inhibition above about 25%
EP2 modulator – EP2 receptor modulators, cAMP readout, primary screen, cell-based, HTRF cAMP, PGE2 stimulation; Prostaglandin E2 receptor EP2 subtype (Homo sapiens), P43116; EP2-expressing cells, cAMP HTRF FRET, PGE2 co-stimulation; induction, % at 25 µM; 260,000 compounds, 0.83% hits;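 active = compounds whose cAMP rise, as percent of the full-agonist control response, exceeds 60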;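 also: rat C6 glioma line stably carrying human EP2 under a CMV promoter; the protocol text gives 20 µM as final concentration; 100% = response of wells given 1 µM PGE2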
Active calls of the source: *; i = inactive; ? = inconclusive; . = not tested or not shown; ! = a repeat was not active. In the library only some 1.4% were active in any assay of this set; here they are far more common.

SMILES | EP2 antag | Pf gamet viab | HSV replic up | Furin inhibitor | EP2 modulator
O=c1c2ccccc2nc2n1-c1ccccc1CCC2 | 2 | 6 | i | -33 | 21
Cc1ccc(C)c2[nH]c(=O)c(CN(C(=S)NCc3ccccc3)C3CCCCC3)cc12 | 23 | . | . | . | 64*
CCSc1nc2c(c(=O)n(C)c(=O)n2C)n1Cc1cccc2ccccc12 | 13 | . | . | . | 72*
Cc1cc2oc(C(=O)NC(C)c3nc(-c4cccnc4)n[nH]3)cc(=O)c2cc1C (centres undefined) | 5 | . | . | . | -25
N#Cc1c(NC(=O)CSc2ncccn2)oc(-c2ccccc2)c1-c1ccccc1 | 8 | 21 | i | -17 | .
CCN1CCN(C2=CC3=CC(=C(C#N)C#N)CCC3CC2)CC1 (centres undefined) | 3 | . | ? | 28* | -78
C=CCc1cc(C)ccc1OCCOCCC(C(=O)OCC)C(=O)OCC | 13 | -3 | . | -15 | 62*
O=C(O)C1=C/C(=C(/c2ccccc2)c2cc(C(=O)O)c(O)c3ccccc23)c2ccccc2C1=O | 40*! | . | . | . | 3
O=C(O)c1cccc(N/N=C/C2=C(Cl)c3cc(Cl)ccc3SC2)c1 | 9 | -5 | i | -3 | 63*
O=C(O)c1cc(-c2cccs2)on1 | 8 | . | . | . | -11
CC1CCN(CC(=O)Nc2ccccc2-c2ccccc2)CC1 | 5 | -12 | i | -28 | 65*!
O=C(Nc1ccccc1-c1ccccc1)c1cnccn1 | 14 | . | i | -27 | 66*!
CCCCCCCNC1=CC(=O)CC(c2ccco2)C1 (centres undefined) | 11 | . | i | -19 | -30
Cc1c(NC(=O)Nc2c(Cl)cccc2Cl)c(=O)n(-c2ccccc2)n1C | 48*! | . | i | -18 | 11
CC[n+]1c(/C=C/c2ccc(N(C)C)cc2)ccc2cc(C)ccc21 | 20 | . | . | . | -67
COC(=O)c1[nH]c2ccccc2c1NC(=O)CN1CCC(C(N)=O)(N2CCCCC2)CC1 | 15 | -22 | i | 28* | 17
Cc1cc2cc(CN(Cc3cccs3)Cc3nnnn3Cc3ccccc3)c(=O)[nH]c2cc1C | 14 | . | . | . | 18
COC(=O)c1sc2ncccc2c1OCc1c(Cl)cccc1Cl | 4 | -5 | i | -14 | 62*
COc1ccc2c(Cc3c4ccccc4cc4ccccc34)cncc2c1O | 40* | . | . | . | 28
COc1ccccc1C(=O)Nc1ccc(S(=O)(=O)N2CCOCC2)cc1 | 8 | 5 | i | -5 | -2
Cc1ccc(N2C(=O)C(CN3CCCC3)C2c2ccccc2)cc1 (centres undefined) | 8 | 11 | i | -14 | 12
Cc1ccc(/C=C2/C(=O)ON=C2c2ccccc2)o1 | 80* | 6 | i | -11 | -50
COc1ccc(S(=O)(=O)NCC2CCCO2)cc1Cl (centres undefined) | . | -9 | . | . | .
CCOC(=O)CSc1nc2cc3c(cc2cc1C)OCO3 | 7 | 39* | i | -30 | 58
COc1cccc(=O)c2c(C)n(C)c(C)c12 | 4 | 39* | i | -14 | 27
SMILES | EP2 antag | Pf gamet viab | HSV replic up | Furin inhibitor | EP2 modulator
C[C@H]1C[C@@H]2[C@@H]3CCC4=CC(=O)C=C[C@@]4(C)[C@@]3(F)[C@H](O)C[C@@]2(C)[C@]1(O)C(=O)COP(=O)(O)O | 42* | . | . | . | 14
O=C(Nc1ccccc1F)c1cnccn1 | 4 | 6 | i | -26 | 21
CCCc1nc(SCC(=O)c2ccccc2)c2c(=O)n(C)c(=O)n(C)c2n1 | 6 | . | i | -26 | 29
Nc1[nH]c(=S)[nH]c(=O)c1N=Nc1c(Br)cc(S(N)(=O)=O)cc1Br | 51* | . | . | . | 3
COc1ccc(C(C)=O)cc1CSc1nc2ccccc2c(=O)n1-c1ccccc1 | 7 | -6 | i | -19 | 64*
O=C(O)c1cccc(S(=O)(=O)Nc2ccccc2Cl)c1 | . | . | . | -25 | 12
COC(=O)C(NC(=O)c1ccccc1)(Nc1nc(C)cs1)C(F)(F)F (centres undefined) | 2 | . | i | -18 | 2
Cc1ccn2c(Nc3ccccc3)c(-c3ccccn3)nc2c1 | 4 | 22 | i | -9 | 40
